Measurements reported in PubChem BioAssay AID1159580 (chemical genetic matrix, 2015).
Where “and” joins values, the source holds several entries; their conditions need not be identical. Identical values can stand only once. In all, about 5,500 compounds went through this assay and about 2,000 (36%) were called active. Roughly 18% stayed inconclusive and do not appear here. No stated cut-off is given here; in the data, active means normalized growth mostly below about 0.91 (no sharp cut-off); inconclusive means no clear call, values can overlap the other calls; inactive means mostly above about 0.92. Some of the results follow.

Assay: chemical genetic growth profiling, strain panel (AID 1159580);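 further: tested at 20 µM; growth read once vehicle control cultures reached saturation at 30 °C; 1 = growth at the plate median or of vehicle wells; lower values mean less growth of the strain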
Details: S. cerevisiae deletion strains, growth OD

Measured: normalized growth

CC1(C)CC[C@]2(C(=O)O)CC[C@]3(C)C(=CCC4[C@@]5(C)CC[C@@H](O)C(C)(C)C5CC[C@]43C)C2C1 (stereo partly drawn)
inactive: locus YAL021C, strain ccr4, hits give low values 1.02 | locus YAL026C, strain drs2, hits give low values 1.01 | locus YAL030W, strain snc1, hits give low values 1.03 | locus YBL061C, strain skt5, hits give low values 1.01 | locus YBR009C, strain hhf1, hits give low values 0.995 | locus YBR021W, strain FUR4, hits give low values 1.02 | locus YBR023C, strain chs3, hits give low values 1.01 | locus YBR171W, strain sec66, hits give low values 1.05 | locus YBR229C, strain ROT2, hits give low values 1.01 | locus YBR231C, strain swc5, hits give low values 1.02 | locus YBR279W, strain paf1, hits give low values 1.01 | locus YCL011C, strain gbp2, hits give low values 1.01 | locus YCL016C, strain dcc1, hits give low values 1.03 | locus YCL029C, strain bik1, hits give low values 1.01 | locus YCL069W, strain vba3, hits give low values 1.02 | locus YCR088W, strain abp1, hits give low values 1.01 | locus YDL005C, strain med2, hits give low values 1.03 | locus YDL035C, strain GPR1, hits give low values 1.01 | locus YDL040C, strain nat1, hits give low values 1.01 | locus YDL074C, strain BRE1, hits give low values 1.06 | locus YDL101C, strain DUN1, hits give low values 1.02 | locus YDL134C, strain PPH21, hits give low values 1.04 | locus YDL185W, strain tfp1, hits give low values 1.02 | locus YDR001C, strain nth1, hits give low values 1.01 | locus YDR069C, strain doa4, hits give low values 1.05 | locus YDR101C, strain arx1, hits give low values 0.991 | locus YDR137W, strain rgp1, hits give low values 1.07 | locus YDR150W, strain NUM1, hits give low values 1.01 | locus YDR159W, strain sac3, hits give low values 1.04 | locus YDR162C, strain NBP2, hits give low values 1.05 | locus YDR195W, strain ref2 0.987 | locus YDR297W, strain sur2, hits give low values 1 | locus YDR318W, strain mcm21, hits give low values 1.02 | locus YDR334W, strain swr1, hits give low values 1.03 | locus YDR335W, strain msn5, hits give low values 1.02 | locus YDR388W, hits give low values 1.02 | locus YDR392W, strain spt3, hits give low values 1.03 | locus YDR502C, strain sam2, hits give low values 1.02 | locus YEL003W, strain gim4, hits give low values 1.02 | locus YEL037C, strain rad23, hits give low values 1.01 | locus YEL061C, strain CIN8 (second series), hits give low values 1 | locus YER015W, strain faa2, hits give low values 1.01 | locus YER016W, strain bim1, hits give low values 1.03 | locus YER110C, hits give low values 1.02 | locus YER111C, strain swi4, hits give low values 1.01 | locus YER155C, strain BEM2 (second series), hits give low values 1.02 | locus YER155C, strain BEM2, hits give low values 1.01 | locus YER167W, strain BCK2, hits give low values 1.01 | locus YFR010W, strain ubp6, hits give low values 1.01 | locus YGL078C, strain dbp3, hits give low values 1.04 | locus YGL086W, strain mad1, hits give low values 1.03 | locus YGL167C, strain pmr1, hits give low values 1.03 | locus YGL173C, strain kem1, hits give low values 1.02 | locus YGL227W, strain vid30, hits give low values 1.01 | locus YGL240W, strain doc1, hits give low values 1.03 | locus YGL248W, strain PDE1, hits give low values 1.02 | locus YGL253W, strain hxk2, hits give low values 1.01 | locus YGR135W, strain pre9, hits give low values 1.02 | locus YGR229C, strain SMI1, hits give low values 1.05 | locus YGR252W, strain gcn5, hits give low values 0.944 | locus YHR013C, strain ard1, hits give low values 1.04 | locus YHR027C, strain rpn1, hits give low values 1.02 | locus YHR030C, strain SLT2, hits give low values 1.01 and 1.02 | locus YHR079C, strain IRE1 (second series), hits give low values 1.01 | locus YHR079C, strain IRE1, hits give low values 1.05 | locus YHR094C, strain hxt1, hits give low values 1.01 | locus YHR129C, strain ARP1, hits give low values 1.01 | locus YHR142W, strain chs7, hits give low values 1.02 | locus YHR200W, strain rpn10, hits give low values 1.01 | locus YIL066C, strain RNR3, hits give low values 1.03 | locus YIL073C, strain SPO22, hits give low values 1.05 | locus YIL125W, strain kgd1, hits give low values 1.01 | locus YJL092W, strain hpr5, hits give low values 1.02 | locus YJL095W, strain BCK1 (second series), hits give low values 1.03 | locus YJL095W, strain BCK1, hits give low values 1.05 and 1.02 | locus YJL115W, strain asf1, hits give low values 1.01 | locus YJL129C, strain trk1, hits give low values 1.04 | locus YJL134W, strain LCB3, hits give low values 1.01 | locus YJL154C, strain vps35, hits give low values 1.01 | locus YJL164C, strain tpk1, hits give low values 1.02 | locus YJL166W, strain qcr8, hits give low values 1.02 | locus YJL168C, strain set2, hits give low values 1.02 | locus YJL187C, strain SWE1 (second series), hits give low values 1.04 | locus YJR043C, strain POL32, hits give low values 1 | locus YJR066W, strain TOR1, hits give low values 0.982 | locus YKL160W, strain elf1, hits give low values 1.02 | locus YKL190W, strain CNB1, hits give low values 1.02 | locus YKR001C, strain vps1, hits give low values 0.993 | locus YKR026C, strain gcn3, hits give low values 1.02 | locus YKR091W, strain srl3, hits give low values 1.02 | locus YLL001W, strain dnm1, hits give low values 1.01 | locus YLL026W, hits give low values 1.02 | locus YLL041C, strain sdh2, hits give low values 1.02 | locus YLR027C, strain aat2, hits give low values 1.01 | locus YLR039C, strain RIC1, hits give low values 1.11 | locus YLR058C, strain SHM2, hits give low values 1.02 | locus YLR102C, strain apc9, hits give low values 1.02 | locus YLR113W, strain HOG1, hits give low values 0.951 | locus YLR221C, strain rsa3, hits give low values 1 | locus YLR258W, strain gsy2, hits give low values 1.01 | locus YLR262C, strain YPT6 (second series), hits give low values 0.984 | locus YLR262C, strain YPT6, hits give low values 1.1 | locus YLR268W, strain sec22, hits give low values 0.986 | locus YLR320W, strain mms22, hits give low values 1.01 | locus YLR342W, strain FKS1 (second series), hits give low values 0.964 | locus YLR342W, strain FKS1, hits give low values 1.01 | locus YLR357W, strain rsc2, hits give low values 1.03 | locus YLR370C, strain arc18, hits give low values 1 | locus YLR371W, strain rom2, hits give low values 0.992 | locus YLR384C, strain iki3, hits give low values 1.02 | locus YLR418C, strain cdc73, hits give low values 1.09 | locus YML016C, strain PPZ1, hits give low values 1.01 | locus YML032C, strain rad52, hits give low values 0.991 | locus YML120C, strain ndi1, hits give low values 1.01 | locus YML124C, strain tub3, hits give low values 1.01 | locus YMR058W, strain fet3, hits give low values 1.02 | locus YMR078C, strain ctf18, hits give low values 1.02 | locus YMR125W, strain sto1, hits give low values 1.04 | locus YMR129W, hits give low values 1.01 | locus YMR205C, strain PFK2, hits give low values 1.03 | locus YMR223W, strain ubp8, hits give low values 1.02 | locus YMR231W, strain pep5, hits give low values 1.02 | locus YMR307W, strain GAS1, hits give low values 0.976 | locus YNL067W, strain RPL9B, hits give low values 1.05 | locus YNL071W, strain lat1, hits give low values 1 | locus YNL128W, strain TEP1, hits give low values 1.03 | locus YNL183C, strain NPR1, hits give low values 0.994 | locus YNL209W, strain ssb2, hits give low values 1.01 | locus YNL233W, strain BNI4, hits give low values 1.03 | locus YNL248C, strain rpa49, hits give low values 1.01 | locus YNL250W, strain rad50, hits give low values 1.04 | locus YNL271C, strain bni1, hits give low values 1.03 | locus YNL298W, strain CLA4, hits give low values 1.07 | locus YNL307C, strain MCK1, hits give low values 1.03 | locus YNL322C, strain KRE1 (second series), hits give low values 1.04 | locus YNR049C, strain mso1, hits give low values 1.02 | locus YNR052C, strain pop2, hits give low values 1.03 | locus YOL012C, strain htz1 1.33 | locus YOL147C, strain pex11, hits give low values 1 | locus YOR001W, strain rrp6, hits give low values 1.02 | locus YOR061W, strain CKA2, hits give low values 1.02 | locus YOR069W, strain VPS5, hits give low values 1.02 | locus YOR070C, strain gyp1, hits give low values 1.03 | locus YOR080W, strain dia2, hits give low values 1.01 | locus YOR083W, strain WHI5, hits give low values 1.02 | locus YOR106W, strain vam3, hits give low values 1.03 | locus YOR136W, strain idh2, hits give low values 1.01 | locus YOR144C, strain elg1, hits give low values 1.01 | locus YOR184W, strain ser1, hits give low values 1.03 | locus YOR231W, strain MKK1, hits give low values 0.997 | locus YOR265W, strain rbl2, hits give low values 1.02 | locus YOR270C, strain vph1, hits give low values 0.997 | locus YOR290C, strain snf2, hits give low values 1.02 | locus YOR316C, strain cot1, hits give low values 1.01 | locus YPL051W, strain arl3, hits give low values 1 | locus YPL078C, strain atp4, hits give low values 1.04 | locus YPL106C, strain sse1, hits give low values 1.03 | locus YPL240C, strain hsp82, hits give low values 1.01 | locus YPL256C, strain CLN2, hits give low values 1.05 | locus YPR119W, strain clb2, hits give low values 1.01 | locus YPR141C, strain kar3, hits give low values 1.02 | locus YPR163C, strain tif3, hits give low values 1.02 | locus YPR167C, strain met16, hits give low values 1.03 | strain wtn01, hits give low values 1
active: locus YKL009W, strain mrt4, hits give low values 1.45 [resistant] | locus YKL068W, hits give low values 1.21 [resistant] | locus YKL085W, strain MDH1 (second series), hits give low values 1.09 [resistant] | locus YKL085W, strain MDH1, hits give low values 1.09 [resistant]
